13 molecules from PubChem BioAssay (NCI) can be followed below.

Test systems include NCI-H23 lung; NCI-H226 lung; NCI-H322M lung; HOP-62 NSCLC; NCI-H460 lung; HOP-92 NSCLC; NCI-H522 lung; A549/ATCC NSCLC; 786-0 renal; COLO 205 colon.
Test in all cases: NCI-60 one-dose screen, 48 h (100 = growth as untreated, 0 = no growth, -100 = all killed)
Conditions in all cases: 10 µM

The panel holds about 83,000 compounds, 20% with a hit somewhere; the sample as a whole holds those more often.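 For each line, cells grew in 96-well plates with the test compound present at a single concentration for 48 hours.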 A number with no mark means an inactive call. Activity calls are given as the source filed them. How the source made its calls: active means growth percent below 10; inactive means the rest.

As to `CC(C)C[C@H](NC(=O)CCn1ccc2ccccc2c1=O)B(O)O`, the growth is 63.4% with NCI-H23 lung; -16.2% (active) in the assay with NCI-H226 lung; 91% with NCI-H322M lung; 82.7% with HOP-62 NSCLC; 93.8% in the assay on NCI-H460 lung; 90.1% in the assay with HOP-92 NSCLC. Besides, the growth is 19.9% in the assay with NCI-H522 lung, 58% with A549/ATCC NSCLC, 48.5% in the assay on 786-0 renal and 48.7% with COLO 205 colon.
`COc1ccc(C(=O)c2sc3nc(-c4cccs4)ccc3c2N)cc1OC`: the growth was 74.3% in the assay on NCI-H23 lung; 73% in the assay with NCI-H226 lung; 85% in the assay on NCI-H322M lung; 70.6% with HOP-62 NSCLC; 36.1% with NCI-H460 lung; -0.708% (active) in the assay on HOP-92 NSCLC. Also, the growth in the assay with NCI-H522 lung is 24%; in the assay with A549/ATCC NSCLC it was 35.8%; in the assay on 786-0 renal, 70.7%; with COLO 205 colon it was 40.9%.
For the molecule `O=C(/C=C/c1ccc(Cl)cc1)c1ccc(Br)cc1`, the growth in the assay on NCI-H23 lung is 94.6%; with NCI-H226 lung it was 108%; in the assay on NCI-H322M lung, 91.2%; with HOP-62 NSCLC it was 97.2%; in the assay with NCI-H460 lung, 109%; with HOP-92 NSCLC, 111%. Besides, the growth in the assay with NCI-H522 lung is 82.6%; in the assay with A549/ATCC NSCLC it was 102%; in the assay with 786-0 renal it was 81.1%; with COLO 205 colon, 110%.
`COc1ccc(-c2nsc3c2NC(=O)CC3c2ccc(Cl)cc2)cc1` (stereo not given): the growth with NCI-H23 lung is 83.9%; with NCI-H226 lung, 84.4%; with NCI-H322M lung, 83.5%; in the assay on HOP-62 NSCLC, 92.6%; in the assay on NCI-H460 lung it was 94.8%; in the assay with HOP-92 NSCLC, 73.3%. For the same molecule, the growth in the assay with NCI-H522 lung was 68.1%; in the assay on A549/ATCC NSCLC, 76.6%; with 786-0 renal it was 84.2%; in the assay with COLO 205 colon it was 93.8%.
Take `COc1ccc(/C(=C/c2cc(OC)c(OC)cc2[N+](=O)[O-])C(=O)O)cc1`: the growth in the assay with NCI-H23 lung was 103%; in the assay on NCI-H226 lung, 101%; in the assay on NCI-H322M lung, 118%; with HOP-62 NSCLC, 94.1%; with NCI-H460 lung it was 110%; in the assay with HOP-92 NSCLC, 97.2%. The growth in the assay on NCI-H522 lung was 107%; in the assay with A549/ATCC NSCLC it was 108%; in the assay on 786-0 renal it was 106%; in the assay with COLO 205 colon, 127%.
For `COc1cc(/C=C/C(=O)c2cc(-c3ccc(F)cc3)ccc2O)cc(OC)c1OC`, the growth with NCI-H23 lung was 56.3%; with NCI-H226 lung it was 83.5%; in the assay with NCI-H322M lung it was 93.6%; in the assay on HOP-62 NSCLC, 115%; with NCI-H460 lung, 80.6%; with HOP-92 NSCLC, 57.8%. Further, the growth was 58.7% with NCI-H522 lung, 83.5% in the assay on A549/ATCC NSCLC, 94.1% in the assay on 786-0 renal and 88.2% in the assay on COLO 205 colon.
Regarding `N#CC1C=Cc2c(ccc3ccccc23)N1C(=O)c1ccccc1` (stereo not given), the growth in the assay with NCI-H23 lung is 29.8%; with NCI-H226 lung it was 12.9%; in the assay on NCI-H322M lung, 22.6%; in the assay on HOP-62 NSCLC, 50%; with NCI-H460 lung it was 1.38% (active); in the assay on HOP-92 NSCLC it was 50.6%. Besides, the growth was 9.32% (active) in the assay on NCI-H522 lung, 26.9% with A549/ATCC NSCLC, 34% in the assay on 786-0 renal and -39.8% (active) with COLO 205 colon.
For the molecule `c1ccc(COCC[P+](c2ccccc2)(c2ccccc2)c2ccccc2)cc1`, the growth in the assay on NCI-H23 lung was -10.1% (active); with NCI-H226 lung, 28.5%; in the assay with NCI-H322M lung it was 10.4%; in the assay on HOP-62 NSCLC, 22.1%; in the assay with NCI-H460 lung, 3.37% (active); in the assay with HOP-92 NSCLC, -29.9% (active). For the same molecule, the growth is -9.64% (active) in the assay on NCI-H522 lung, 8.47% (active) with A549/ATCC NSCLC, 16.9% in the assay with 786-0 renal and -41.2% (active) with COLO 205 colon.
Take `NC(N)=NS(=O)(=O)c1ccc(Nc2ccc3nnc(-c4ccncc4)n3n2)cc1`: the growth in the assay with NCI-H23 lung was 102%; with NCI-H226 lung, 96.5%; with NCI-H322M lung it was 103%; in the assay with HOP-62 NSCLC, 110%; in the assay on NCI-H460 lung it was 98.3%; in the assay with HOP-92 NSCLC, 107%. Moreover, the growth in the assay with NCI-H522 lung is -57.2% (active); in the assay with A549/ATCC NSCLC it was 108%; with 786-0 renal, 104%; in the assay on COLO 205 colon, 111%.
`Cc1cc(O)c(C2=NN(c3ccc(S(N)(=O)=O)cc3)C(c3ccc(N(C)C)cc3)C2)c(C)c1Cl` (stereo not given): the growth in the assay with NCI-H23 lung was 79.3%; in the assay on NCI-H226 lung, 88.8%; in the assay with NCI-H322M lung, 97.6%; with HOP-62 NSCLC, 107%; in the assay on NCI-H460 lung it was 47.1%; in the assay with HOP-92 NSCLC, 45.5%. Also, the growth is 39.7% with NCI-H522 lung, 40.8% in the assay with A549/ATCC NSCLC, 95.6% with 786-0 renal and 76.2% in the assay on COLO 205 colon.
With `CC(=O)/C(=C\c1ccc(Cl)cc1)c1ccccc1`, the growth with NCI-H23 lung was 20.1%; in the assay with NCI-H226 lung, 8.66% (active); in the assay on NCI-H322M lung it was 49.1%; in the assay on HOP-62 NSCLC, 32%; in the assay on NCI-H460 lung, 6.31% (active); in the assay with HOP-92 NSCLC it was -0.736% (active). Moreover, the growth in the assay with NCI-H522 lung is -1.57% (active); in the assay with A549/ATCC NSCLC, 17.1%; in the assay on 786-0 renal, 22.9%; with COLO 205 colon, -40.5% (active).
For the molecule `S=C(Cc1ccc(-c2ccccc2)cc1)N1CCOCC1`, the growth with NCI-H23 lung was 104%; in the assay with NCI-H226 lung, 91.7%; in the assay with NCI-H322M lung it was 96%; with HOP-62 NSCLC, 93.6%; in the assay on NCI-H460 lung, 103%; with HOP-92 NSCLC, 83.1%. Moreover, the growth is 89.8% in the assay on NCI-H522 lung, 90.9% in the assay on A549/ATCC NSCLC, 93.6% in the assay on 786-0 renal and 103% in the assay on COLO 205 colon.
Turning to `CC(C)/C=N/NC(N)=S`, the growth was 96.6% with NCI-H23 lung; 95.7% with NCI-H226 lung; 101% in the assay with NCI-H322M lung; 75.6% with HOP-62 NSCLC; 97.4% with NCI-H460 lung; 73.1% with HOP-92 NSCLC. Besides, the growth in the assay with NCI-H522 lung was 94%; with A549/ATCC NSCLC it was 71.8%; in the assay with 786-0 renal, 100%; with COLO 205 colon, 103%.
